From PubChem BioAssay
Hits are enriched below; roughly 21% of the tested compounds scored in any of these assays.
Pf growth 48h = P. falciparum growth inhibition at 48 hours (one generation); AID 504832; Potency, µM (highest dose often 28.7 µM), hits mostly inhibitors; P. falciparum luciferase growth in erythrocytes, 48 h; 310,000 compounds, 5.9% hits
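Cell-based growth assay: transgenic P. falciparum expressing firefly luciferase, cultured in red cells within RPMI 1640 containing 0.5% w/v Albumax, 24 mM bicarbonate and gentamycin. A drop in luciferase activity indicates inhibition.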
CHX counter = affects cycloheximide protein synthesis inhibition readout, counter-screen; 300,000 compounds, 12% hits; cell reporter, cycloheximide protein synthesis inhibition counterscreen; max response, %; in the data active = max response mostly above about 13%, no sharp cut-off; inactive = mostly below about 14%; note: read at 38.3 µM for the half of the compounds with a filed dose
Pf growth 96h = inhibits malaria parasite growth, 96 h. 320,000 compounds, 6.9% hits. Potency, µM (doses to about 28.7 µM), hits mostly inhibitors. P. falciparum luciferase reporter growth, 96 h
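Compounds incubated with erythrocytes infected by luciferase-expressing P. falciparum (2% hematocrit, 0.05% parasitemia final) for 96 hours, 37 C in 5% CO2. Growth inhibition scored as decreased luciferase luminescence.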
Shiga inhibitor = blocks Shiga toxin action in Vero cells | Vero cells, Shiga toxin protein synthesis inhibition reporter | inhibition, % at 38.7 µM | 290,000 compounds, 9.2% hits | AID 2315; in the data active = inhibition mostly above about 28%, no sharp cut-off; inactive = mostly below about 43%
Numbers stand for hits; i = inactive; ? = inconclusive; nt = no result shown; [ ] = remark or other dose. Unless noted, calls come from the whole dose curve; as a rule, active = well fitted inhibition curve with a large enough effect; inconclusive = small, poorly fitted or top-dose-only effect, or another doubt; inactive = no such curve, though single readings can be large or run the other way.

SMILES	Pf growth 48h	CHX counter	Pf growth 96h	Shiga inhibitor
N#CCCN(C(=O)COC(=O)c1ccc2ccccc2n1)c1ccccc1	i	nt	i	nt
O=C(c1cc([N+](=O)[O-])ccc1N1CCN(S(=O)(=O)c2ccc(Cl)c(Cl)c2)CC1)N1CCOCC1	?	i	?	i
COC(=O)CCc1c(C)c(C(=O)c2cc(OC)c(OC)c(OC)c2)c2ccccn12	10µM	i	?	i
Cc1ccccc1Nc1nc(-c2ccccc2)c(C(=O)Nc2cccnc2)s1	i	15.6	?	i
O=C(CCCN1C(=O)/C(=C/c2ccccc2Cl)SC1=S)NNC(=O)c1cccnc1	9.3µM	i	?	i
COc1cc2c(cc1NCc1ccc3c(c1)OCO3)oc1ccccc12	i	37.2	i	68.2
CNC(=S)N/N=C/c1c2ccccc2c(Cl)c2ccccc12	2.62µM	27.4	10.4µM	87.3
Cc1cc(C)cc(-n2ncc3c2CCCC3NC(=O)c2cc(C)n(C)n2)c1 (stereo unspecified)	i	22	i	36
Cc1ccc(S(=O)(=O)Cn2nnnc2C(C(C)C)N2CCSCC2)cc1 (stereo unspecified)	i	i	?	i
CC(=O)Nc1ccc(NC(=O)c2cccc3ccccc23)cc1	i	i	?	i
CC(C)C[C@@H](CO)N1CCN(Cc2ccc(Br)cc2)CCC1=O	i	i	i	i
Cc1cc(C)c2nc(SCC(=O)NCC3CCCO3)c(C#N)cc2c1 (stereo unspecified)	i	i	i	i
Cc1ccc(C(=O)NC2CCCC2)s1	i	11	i	i
Cc1ccc(S(=O)(=O)N2CCN(C(=O)CN3C(=O)CNC3=O)CC2)cc1	i	nt	i	nt
Cc1cc(C)cc(N(CC(=O)Nc2ccc(C(F)(F)F)cc2)S(=O)(=O)c2c(C)[nH]c(=O)[nH]c2=O)c1	15µM	i	i	i
OC(COCc1ccc2c(c1)OCO2)CN1CCCCC1 (stereo unspecified)	i	i	11.7µM	i
O=C(CC1Sc2ccccc2NC1=O)OCc1cc(=O)oc2cc(O)ccc12 (stereo unspecified)	i	i	4.65µM	i
CCOC(=O)C(C(=O)NCc1ccc(F)cc1)c1ncc(C(F)(F)F)cc1Cl (stereo unspecified)	?	17	i	i
O=C(CN(Cc1ccco1)C(=O)c1ccc(Cl)cc1)Nc1ccc(Cl)c(Cl)c1	i	i	i	i
O=C(CNC(=O)c1cccs1)c1ccc(F)cc1	i	25.2	i	i
FC(F)(F)C1=CC(c2ccc(Br)cc2)=NCCN1	?	i	6.6µM	i
COC(=O)c1cccc(COC(=O)c2cccnc2SC)c1	i	21	nt	i
O=C(O)c1cc(N/N=C/c2cccc3ccccc23)ccc1Cl	i	103	i	114
Cc1ccc(S(=O)(=O)/N=C(/c2ccc(F)cc2)N(C)C)cc1	i[0.00184 µM]	i	i	i
Nc1nc2ccc([N+](=O)[O-])cc2[nH]1	?	i	i	i
SMILES	Pf growth 48h	CHX counter	Pf growth 96h	Shiga inhibitor
O=[N+]([O-])c1ccc2nc(CCCc3nc4ccc([N+](=O)[O-])cc4[nH]3)[nH]c2c1	i	i	i	52.5
COCCNC(=O)CSc1ccc(C)cc1	i	i	?	i
c1ccc(CNc2nc(-c3ccccc3)nc3ccccc23)cc1	?	i	i	nt
CCc1cccc(CC)c1NC(=S)NCCc1c(C)[nH]c2ccc(C)cc12	?	i	10µM	i
CCCOc1ccc(N2C(=O)CC(SC(=NC)Nc3ccc(F)cc3)C2=O)cc1 (stereo unspecified)	i	i	nt	i
CC(C)CCN1C(Nc2ccccc2)=NC[C@@H]1CC(C)C	i	i	i	i
CCC(=O)NC(=S)Nc1ccc(NC(=O)c2ccc(Br)o2)cc1	?	i	i	112
Cc1ccc(SCC(=O)OCC(=O)N(CC(C)C)c2c(N)n(Cc3ccccc3)c(=O)[nH]c2=O)cc1C	i	nt	i	nt
O=C(O)c1cnn(-c2ccccc2)c1-n1cccc1	i	i	?	i
Cc1ccc(-c2csc(Nc3ccc(C(=O)O)cc3)[n+]2Cc2ccccc2)cc1	?	i	?	i
Cc1c(C)c(C)c(C(=O)C2CCN(c3ccc([N+](=O)[O-])cn3)CC2)c(C)c1C	?	i	?	i
Cc1cc(C)n(CC(O)Cn2c3ccccc3c3ccccc32)n1 (stereo unspecified)	10µM	i	nt	i
COc1ccc(NS(=O)(=O)c2ccc(NC(=O)c3ccc(N(C)S(C)(=O)=O)cc3)cc2)c(OC)c1	?	i	i	i
COc1cc(/C=C/C(=O)O)cc(S(=O)(=O)Nc2ccc3c(c2)CCC3)c1OC	i	i	i	i
O=C(O)/C=C/C(=O)NCCc1cccc(Cl)c1	i	i	i	i
